For 57 compounds, inhibition results are on record in PubChem BioAssay AID633 (Emory University Molecular Libraries Screening Center, 2007).

Out of some 86,000 compounds screened, about 1,100 (1.3%) were called active.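 How the source made its calls: active means compounds whose percent inhibition of the receptor-coactivator binding signal exceeds about 50% in the single-dose screen (limit read from the data); inactive means the rest.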 What follows is part of a selection rich in actives, with near analogues and random picks from the rest.

The experiment deals with Estrogen receptor beta (Homo sapiens) (UniProt Q92731). Nature of the experiment: blockers of coactivator peptide binding to ERβ – biochemical, TR-FRET, ERβ LBD, SRC-1 peptide, primary screen (AID 633).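 Further: 0% = receptor plus peptide wells without compound and 100% = peptide-only wells.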 Conditions: TR-FRET ER-beta LBD / SRC1-Cy5 peptide binding; at 25.6 µM; active compounds read high; receptor agonist-loaded with 1 µM estradiol. On the technique in general: TR-FRET usually uses a lanthanide donor and a delayed reading to cut background.
Estrogen receptor beta (Homo sapiens), sequence (Q92731 whole entry, looked up, the tested form may be a part): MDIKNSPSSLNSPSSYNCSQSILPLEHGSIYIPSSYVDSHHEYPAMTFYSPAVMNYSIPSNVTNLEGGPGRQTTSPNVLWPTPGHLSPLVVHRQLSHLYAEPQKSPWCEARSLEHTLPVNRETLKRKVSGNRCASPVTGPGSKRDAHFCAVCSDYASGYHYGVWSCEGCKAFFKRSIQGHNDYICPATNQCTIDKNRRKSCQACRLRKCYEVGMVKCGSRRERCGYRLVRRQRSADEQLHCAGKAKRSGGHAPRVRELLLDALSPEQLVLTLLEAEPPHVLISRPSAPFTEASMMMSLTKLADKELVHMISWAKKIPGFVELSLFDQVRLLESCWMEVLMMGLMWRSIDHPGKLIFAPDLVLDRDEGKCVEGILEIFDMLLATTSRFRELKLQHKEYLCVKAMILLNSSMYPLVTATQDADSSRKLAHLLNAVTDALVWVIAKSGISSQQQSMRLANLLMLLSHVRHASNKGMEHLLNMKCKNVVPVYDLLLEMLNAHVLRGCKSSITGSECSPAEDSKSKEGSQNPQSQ
What is called inhibition is the change of the read-out against control, counted positive when it falls. With `CCOC(=O)C1CSC(CC(=O)Nc2ccc(OCC)cc2)C(=O)N1` (configuration not stated), the inhibition was -12.7% (inactive).
Take `O=C(CN(c1ccccc1)S(=O)(=O)c1ccc(Cl)cc1)Nc1ccccc1C(=O)N1CCCC1`: the inhibition was -2.12% (inactive).
Turning to `Cc1cc(N2CCN(S(=O)(=O)c3ccc(C)c(C)c3)CC2)c2ccccc2n1`, the inhibition is 3.59% (inactive).
For `Cc1cc2c(c(=O)n1Cc1ccco1)C(c1ccccc1)C(C#N)=C(N)O2` (configuration not stated), the inhibition was -16.4% (inactive).
`Cc1noc(/C=C/c2ccco2)c1S(=O)(=O)N1CCC(C(=O)N2CCc3ccccc32)CC1`: the inhibition is -6.43% (inactive).
For the compound `CCOC(=O)Cc1csc(NC(=O)CSc2nc(C)cc(=O)[nH]2)n1`, the inhibition is 1.35% (inactive).
As for `CN(c1ccc(C(=O)NCc2ccccn2)cc1)S(C)(=O)=O`, the inhibition was -12.6% (inactive).
For `CCCCc1nnc(NC(=O)CSc2nc(C)cc(=O)[nH]2)s1`, the inhibition was 27.8% (inactive).
The same measure for `COc1ccc(C)cc1S(=O)(=O)Nc1cccc(Cl)c1Cl`: -12.3% (inactive).
The same measure for `CC(=O)c1sc2nc(SCC(=O)N3CCCCC3)[nH]c(=O)c2c1C`: 56.2% (active); for `Cc1nn(C)cc1CNC(=O)Nc1ccc(Cl)cc1`: -6.02% (inactive); for `O/N=C1\CC2(Cc3nonc31)OCCO2`: 23% (inactive).
Regarding `COc1ccccc1NC(=O)C1CCCN(c2cc(C)nc3ncnn23)C1` (configuration not stated), the inhibition is -2.37% (inactive).
Then `O=C(NCc1cn2ccsc2n1)Nc1ccc(Cl)cc1`, with -3.46% (inactive).
Regarding `COc1ccc(-n2c(SCC(=O)Nc3sc4c(c3C#N)CCCC4)nnc2-c2ccc(O)cc2)cc1`, the inhibition was 60.9% [fluorescence artefact?] (active).
The same measure for `COC(=O)C1=C(C(=O)c2ccc(C)cc2)C(c2ccccc2)n2nnnc2N1` (configuration not stated): -1.03% (inactive); for `Cc1cccc(-c2noc(-c3ccc(F)cc3)n2)c1`: -10.2% (inactive).
As to `COc1ccc(C2C(C(C)=O)=C(O)C(=O)N2Cc2cccnc2)cc1` (configuration not stated), the inhibition is -18.2% (inactive).
For the compound `CCNCCC(=O)N1c2ccccc2Sc2ccc(NC(=O)OCC)cc21`, the inhibition is -17.8% (inactive).
As for `COC(=O)c1ccc(CSc2ccc3nnc(-c4ccccc4)n3n2)o1`, the inhibition is -3.95% (inactive).
Take `C=CCn1c(SCc2cc(C(=O)OC)c(C)o2)nnc1-c1ccncc1`: the inhibition was 51.1% (active).
`N#CCSc1nc2ccccc2c(=O)n1-c1ccccc1`: the inhibition was 8.58% (inactive).
The same measure for `Cc1nc2c(c(=O)n1Cc1ccco1)c1nc3ccccc3nc1n2Cc1ccccc1`: 59.7% [fluorescence artefact?] (active); for `O=C(Nc1nccs1)c1cc(S(=O)(=O)N2CCOCC2)c(Cl)cc1Cl`: -7.67% (inactive); for `CC(=O)C1=C(C)NC(=O)NC1c1cc(Br)ccc1OCC#N` (configuration not stated): -0.75% (inactive).
For `C=CCn1c(CC(=O)Nc2cccc(OC)c2)nnc1SCC(=O)NC1CCCCC1`, the inhibition is -1.41% (inactive).
On to `CC1CCCC(NC(=O)CN2CCN(Cc3ccc(Cl)cc3)C2=O)C1C` (configuration not stated), for which the inhibition was -3.92% (inactive).
`O=C(/C=C/c1ccc(Cl)cc1Cl)c1cccnc1`: the inhibition is 23.9% (inactive).
With `CN(C)[C@@H]1C(=O)C(C(N)=O)=C(O)[C@@]2(O)C(=O)C3=C(O)c4c(O)ccc(Cl)c4[C@@H](O)[C@H]3C[C@@H]12`, the inhibition was 91.5% [fluorescence artefact?] (active).
Turning to `O=C(CCC(=O)c1cccs1)NCc1ccccc1`, the inhibition is 12.1% (inactive).
The same measure for `CCOC(=O)c1sc(C)c2c1NC(C)(c1cccc3ccccc13)NC2=O` (configuration not stated): 14.4% (inactive); for `CCOc1ccc(C(O)Cc2nc3ccccc3n2C)cc1` (configuration not stated): -4.37% (inactive); for `Cc1cccc(-n2c(N)cc(=O)nc2SC(C)C(=O)NC2CCCCC2)c1` (configuration not stated): -5.73% (inactive).
Consider `Cc1[nH]n(-c2cccc(Cl)c2)c(=O)c1/C=N/n1c(C)nc2ccccc2c1=O`, for which the inhibition was -3.58% (inactive).
Turning to `CCCCCCNC(=O)CSc1nccn1Cc1ccccc1`, the inhibition is -2.58% (inactive).
With `COc1ccc2[nH]c(=O)c(-c3noc(-c4ccc(F)cc4)n3)cc2c1`, the inhibition is 63.8% [fluorescence artefact?] (active).
`O=C(Nc1nnc(SCc2c(Cl)cccc2Cl)s1)C1CCCO1` (configuration not stated): the inhibition was -1.99% (inactive).
`COc1cccc2cc(C(=O)N3CCN(C(=O)c4ccccc4)CC3)c(=O)oc12`: the inhibition is -4.03% (inactive).
`N#Cc1c2c(c(N3CCN(CCO)CC3)n3c1nc1ccccc13)CCCC2`: the inhibition is -8.78% (inactive).
The same measure for `C=CCc1ccc(OCCOc2cccc(/C=N/n3cnnc3)c2)c(OC)c1`: -5.22% (inactive); for `Oc1c(C(c2ccccn2)N2CCOCC2)ccc2cccnc12` (configuration not stated): 78.2% [fluorescence artefact?] (active).
On to `CCOc1cc(N2CCOCC2)c(OCC)cc1NC(=O)COC(=O)[C@H](Cc1c[nH]c2ccccc12)NC(C)=O`, for which the inhibition was -5.51% (inactive).
As to `C=CCn1c(SCc2c(C(=O)OC)sc(N)c2C(=O)OC)nnc1-c1ccc(Cl)cc1`, the inhibition is -3.96% (inactive).
Take `Cc1cccc(-n2c(Cc3cc(=O)[nH]c(=O)[nH]3)nnc2SC(C)C)c1`: the inhibition is 51.8% [fluorescence artefact?] (active).
Turning to `O=C(Nc1ccccc1)c1ccc2c(c1)OCO2`, the inhibition was 35.7% (inactive).
The same measure for `O=C(NC1CCCC1)C(c1ccccn1)N(C(=O)c1csnn1)C1CCCC1` (configuration not stated): 3.18% (inactive); for `ON=C1/C(=N\O)CC2(C/C1=N/O)OCCO2`: 60.3% (active); for `CCNCc1cc2cc(C)ccc2[nH]c1=O`: -8.3% (inactive).
Regarding `Cc1cc(O)cc(O)c1C(=O)Cc1cnn(-c2ccccc2)c1`, the inhibition is -7.76% (inactive).
With `CCC(=O)NC(Nc1nc2ccc(C)cc2s1)(C(=O)OC)C(F)(F)F` (configuration not stated), the inhibition is 9.59% (inactive).
On to `O=c1c2ccccc2nc(CSc2nnnn2-c2ccccc2)n1-c1ccccc1`, for which the inhibition was 61.2% [fluorescence artefact?] (active).
As to `CCOC(=O)Nc1sc(C(=O)N(C)C)c(C)c1C(=O)OCC`, the inhibition is 4.28% (inactive).
For `Cc1nc2sc(C(c3ccco3)N3CCOCC3)c(O)n2n1` (configuration not stated), the inhibition was -29.9% (inactive).
The same measure for `CN(C)CCCNc1c2c(c(C#N)c3nc4ccccc4n13)CCC2`: 70.9% [fluorescence artefact?] (active); for `CCOc1ccc(Nc2oc(Cc3ccccc3)nc2C#N)cc1`: -1.53% (inactive); for `COC(=O)c1[nH]c2cccc(C)c2c1NC(=O)CN1CCCc2ccccc21`: 34.3% (inactive).
As to `COc1ccc(Cl)cc1C(=O)Nc1ccc(N(C)C(C)=O)cc1`, the inhibition is 3.01% (inactive).
